From PubChem BioAssay AID1347423 (Functional Genomics Laboratory (NCATS/FGL), 2020) come the findings set out here.

In all, about 52,000 sequences went through this assay and about 210 (0.4%) were called active. This excerpt belongs to a sample that is enriched for actives. A number with no mark means an inactive call.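 The calls were made as follows: active = gene whose silencing raises cell survival under the drug, median off-target-corrected z-score across its silencing RNAs 2 or more; inactive = the rest.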

This experiment in a line: Resistance to Poly (ADP-Ribose) Polymerase inhibitor: Gene Identification via Genome-wide siRNA Screen. As to conditions: mouse BRCA2 R2336H ES cells, olaparib, CellTiter-Glo viability; active compounds read high. The essentials: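 Mouse BRCA2 R2336H ES cells were reverse-transfected with siRNA (20 nM final), treated at 48 h with 500 nM olaparib, and read by CellTiter-Glo after 72 h. Scores: MAD-based z per siRNA, median per gene, seed off-target correction.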
A general note: Cellular ATP, detected with luciferase, serves as a proxy for viable cell number.
Turning to “CGUUUUCCACAAAGCAAAATT against Olfr1465”, the z-score is 0.0226. On to “GCAUUUUGACCCAAGUGUUTT against Foxq1”, for which the z-score was 0.0651.

For the sequence “GCCUCUUUGAUAGCAAAAGTT against Cct6a”, the z-score is 0.0125. For the sequence GGUCUUUUGGAAUCUCUGGTT against Crip3, the z-score is 1.26 (active). With GAGUCCCUUGGCAGCUCAUTT against Klra8 the figure was -0.753; with GGCACCUAACGACUUCAACTT against Pygm, 0.366; with GGACUGCUAUGGGUCUUCATT against Clk3, -1.64. The same measure for GUUUUCUUGAGACAGUUAATT against 1810008A14Rik: -0.106; for CGAAAGUUACUCAUAGAGATT against Itga6: 0.364 (active). With GGCGCAUGUUUCCAGCAAUTT against Tbx18 the figure was 1.87; with CGUACAAGACCAACAGAAGTT against D8Ertd82e, 2.36; with GCCAGCAACAGGAUGAUAUTT against Prkwnk1, -1.02. Consider GCCAAUGUAACCUUCAAAATT against Lypla1, for which the z-score is 0.603. The same measure for GGUGGUGUUUCAUAAGAUGTT against Rragc: 0.792; for “GGCUGAACUCAAAAAGACGTT against Hand1”: 2.07.

Turning to “CCGCAUGACACGACAUGUATT against BC034097”, the z-score is 2.56 (active). With “GCUACUGAGUUAUAGAAAGTT against Olfr1316”, the z-score was 0.323. Regarding CCUCUCCUACACUUCAAAATT against Cmya4, the z-score is 0.746. The same measure for CCCAAUAAAACUUCCGGGATT against BC021608: 0.531.

Turning to GCGCAUAUUUUAUCAACUCTT against Plcb3, the z-score was 1.31 (active). The same measure for “CGAUCUACAUCUGCAUCAUTT against Olfr1212”: -0.961; for GGAGUGUUUGAGAAAUACCTT against BC027342: -0.283.
